From PubChem BioAssay
Pf apPOL inh = Pf-apPOL DNA polymerase inhibition; Recombinant Pf-apPOL, molecular beacon fluorescence, 1.5 h; inhibition, % at 10 µM; 0.25% of 210,000 active
mHTT-CaM PPI inh = disrupts binding of mutant huntingtin to calmodulin | P42858 | AlphaScreen His-mHTT/GST-CaM binding, luminescence | inhibition, % at 15 µM | 3.6% of 190,000 active;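 note: 0% = both proteins with DMSO and 100% = one protein alone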
* marks the source's active call; other numbers are inactive results; i = inactive; . = no result shown; ! = not active in a repeat. The sample as a whole holds a higher share of hits than the screen did. Cut-off read from the data, not from the text of the source: active = inhibition above about 50%; inactive = the rest.

SMILES | Pf apPOL inh | mHTT-CaM PPI inh
CCn1c(SC)nnc1-c1nn(C)c2c1CN(C(=O)c1cccs1)CC2 | -8 | -5
COc1ccc(-c2coc3c4c(ccc3c2=O)OCN(CCc2ccccc2OC)C4)cc1 | -22 | 13
O=C(NCCCN1CCOCC1)C1CCN(c2cnn(Cc3ccccc3)c(=O)c2)CC1 | -5 | 4
Clc1nc(NCc2ccco2)nc(NC2CCCCC2)n1 | . | -4
O=C(NCCN1CCOCC1)c1cccc(N2CCNC(c3ccccc3)C2)n1 (configuration not stated) | -4 | 1
CCC(CO)NCC(O)Cn1c(C)c(C)c2ccccc21 (configuration not stated) | 11 | 7
COc1ccc(C(O)CN2CCN(C3CCCCC3)CC2)cc1 (configuration not stated) | -3 | -9
COc1cccc(NC(=O)N2CCN(C)c3ccccc32)c1 | 0 | 53*
Cc1cccc(CNC(=O)c2nn(C)c3c2CN(C(=O)COc2ccc(F)cc2)CC3)c1 | -3 | 63*
CC(C)C(=O)NC(c1cccs1)c1cc([N+](=O)[O-])c2cccnc2c1O (configuration not stated) | -5 | 100*
CC1C2NC(=O)N(Cc3ccccc3)C1(C)Oc1ccccc12 (configuration not stated) | 0 | 68*
CCOC(=O)c1ccc(N2CCCCC2)c(NC(=O)C(Cl)(Cl)Cl)c1 | -12 | .
Cc1ccc(C2CC(C(F)(F)F)n3nc(C(=O)N4CCN(c5ccccc5)CC4)cc3N2)cc1 (configuration not stated) | -11 | 90*
COc1cccc(NS(=O)(=O)c2ccc3[nH]c4c(c3c2)CCCCC4)c1 | -1 | 98*
Cc1ccc(-c2ccc(/C=C/[N+](=O)[O-])o2)c(Br)c1 | 1 | 79*
CCC(C)c1ccccc1OCC(O)CNC(C)(C)C (configuration not stated) | -7 | -6
CC1(C)CC(=O)C2=C(C1)Nc1nc(-c3ccccc3)nn1C2c1ccc(F)cc1 (configuration not stated) | -1 | 78*
Cc1ccc2c(c1)c1c(n2CC(O)Cn2nc(C)cc2C)CCCC1 (configuration not stated) | 3 | 46
O=[N+]([O-])C1=Cc2cc(Br)cc(Br)c2OC1c1ccc2c(c1)OCO2 (configuration not stated) | -5 | 84*
COc1ccc(/C=C/c2nc3ccccc3[nH]2)cc1 | 4 | -5
Cc1cc(C)nc(Nc2nc(C(=O)NCCOc3ccc(F)cc3)cs2)n1 | -38 | 91*
CCCCC(=O)Nc1cc(C(=O)O)cc(C(=O)O)c1 | -11 | 0
CS(=O)(=O)NCCNc1ccc([N+](=O)[O-])cc1Cl | -4 | 4
COc1cc(NC(=O)N2CCCC2c2ccc(Cl)cc2)cc(OC)c1 (configuration not stated) | -1 | -6
CCc1ccc(C2N(c3cc(Cl)ccc3OC)C(=O)C3CCCN32)cc1 (configuration not stated) | -3 | 33
SMILES | Pf apPOL inh | mHTT-CaM PPI inh
O=C(NCc1n[nH]c(=O)c2ccccc12)c1cc(-c2ccco2)[nH]n1 | 78* | 31
CC1CCN(C(=O)C2CC(=O)N(CCc3c[nH]c4ccc(F)cc34)C2)CC1 (configuration not stated) | 0 | 19
COc1ccc(Cl)cc1NC(=O)N1CCN(CCc2ccccc2)CC1 | -3 | .
O=C(CN1C(=O)c2ccccc2S1(=O)=O)N1CCCCC1 | -2 | 1
Cc1oc(C2CCN(S(=O)(=O)CCc3ccccc3)CC2)nc1C(=O)N1CCOCC1 | -4 | 2
Cc1ccc2c(c1)C(=O)NC1(CCN(C(=O)NC3CCCCC3)CC1)N2C | 0 | 0
c1ccc(-n2cnnc2C2CCCN(Cc3ccccn3)C2)cc1 (configuration not stated) | -28 | 87*
O=C1CSC(c2ccco2)N1Cc1ccccc1 (configuration not stated) | -1 | -2
COc1cccc(C=C2Oc3c(ccc4c3CN(Cc3ccncc3)CO4)C2=O)c1 | -30 | 39
Cc1cc(O)cc2c1C(=O)C(=Cc1cc3ccccc3o1)O2 | -2 | 55*
C=CCNC(=O)c1c[nH]c2ccc(S(=O)(=O)N(C)c3ccc(Cl)cc3F)cc2c1=O | -5 | 7
O=[N+]([O-])c1ccc2c(N=Nc3ccc4ccccc4c3O)c(O)cc(S(=O)(=O)O)c2c1 | . | 100*
CNC(=O)Nc1ccc(C2(C(=O)N3CCN(c4cccc(Cl)c4)CC3)CCC2)cc1 | 1 | 67*
O=C(Nc1cnc(-c2ccccc2)nc1)c1cccc(Cl)c1 | -5 | 0
Cc1ccc(OCCNCCO)c(Br)c1 | -4 | -8
O=C(Nc1ccc(F)cc1)C1(S(=O)(=O)c2ccc(Cl)cc2)CC1 | -1 | -6
CC(=O)Oc1ccc2ccccc2c1C=C1N=C2CCCCCN2C1=O | -9 | -18
O=C(CSc1nnc(-c2ccco2)c(-c2ccco2)n1)Nc1cccc(C(=O)O)c1 | -4 | 45
COc1ccccc1NC(=O)N1CCc2[nH]cnc2C1c1ccccn1 (configuration not stated) | -4 | 36
c1csc(C2Nc3ccccc3-c3nc4ccccc4n32)c1 (configuration not stated) | -6 | -16
Cc1ccnc(NC(c2cccs2)c2ccc3cccnc3c2O)c1 (configuration not stated) | 4 | 100*
O=C(O)c1nnn(Cc2ccccc2)c1-c1cccnc1 | 1 | -6
Cc1ccc(C2CC(C(F)(F)F)n3nc(C(=O)Nc4cccc(C)c4)cc3N2)cc1 (configuration not stated) | -3 | 3
CN(CC(=O)N1N=C(c2cccs2)CC1c1ccccc1)C(=O)C1CCCC1 (configuration not stated) | -1 | 21
CCc1ccc(N2N=C(C)/C(=C\c3ccc(N(C)C)cc3)C2=O)cc1 | -1 | 70*
SMILES | Pf apPOL inh | mHTT-CaM PPI inh
CCC(=O)N1CCc2ccccc2C1C(=O)NCc1ccc(CC)cc1 (configuration not stated) | -2 | 13
O=C(Cn1cc(C=C2C(=O)c3ccccc3C2=O)c2ccccc21)Nc1ccccc1 | -4 | 9
CC(=O)N1CCc2ccccc2C1C(=O)N1CCN(c2ccc(C)cc2)CC1 (configuration not stated) | -1 | 44
Cc1ccc(-c2nc3ccccc3s2)cc1NC(=O)c1ncn[nH]1 | -4 | 98*
COc1cccc(C2CC(=O)C3=C(C2)Nc2ccccc2NC3c2ccc(C(F)(F)F)cc2)c1 (configuration not stated) | -13 | 53*
CN(CC(=O)Nc1ccc(F)c(Cl)c1)S(=O)(=O)c1ccc2[nH]c3c(c2c1)CCCC3 | -7 | 66*
N#CC1=C(N)Oc2cc(N)ccc2C1c1ccc(Cl)cc1 (configuration not stated) | -3 | 16
C=CC1=C(C)c2cc3[nH]c(cc4nc(cc5[nH]c(cc1n2)c(C)c5CCC(=O)O)C(CCC(=O)O)=C4C)c(C)c3C=C | 15 | .
O=C(Nc1cc(F)ccc1F)C1CCN(c2ncnc3c2nc2n3CCCCC2)CC1 | -3 | 1
O=C(Cc1ccc([N+](=O)[O-])cc1)NCc1cccs1 | 2 | -2
CCCC(=O)NC(c1ccc(F)cc1)c1ccc2cccnc2c1O (configuration not stated) | 2 | 100*
O=c1[nH]c(-c2ccccc2O)nc2ccccc12 | 2 | -9
C#CC1(O)CCC2C3CCc4cc(O)ccc4C3CCC21C (configuration not stated) | 1 | 0
Cc1ccc(CNC(=O)C2CCCN(C(=O)c3cccc(C(F)(F)F)c3)C2)cc1 (configuration not stated) | 11 | 32
COc1ccccc1CCNC(=O)C1CCCN(C(=O)Cc2cccc3ccccc23)C1 (configuration not stated) | 1 | -1
